Shown are actives, neighbours in structure and some others; about 15% of the full set was active somewhere.
HCV inh: inhibitors of hepatitis C virus infection; AID 651820; Huh7.5.1 HCVcc-Cre infection, luciferase reporter, 44 h; Potency, µM (series often up to 41.8 µM), without a hit: at the highest dose activity change, negative = inhibition, most hits filed as inhibitors; 340,000 compounds, 3.4% hits; also: potency is read from the fitted curve at half-maximal effect; % is scaled to controls: 0 for no effect and ±100 for the full control effect
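Antiviral activity was scored by luciferase reporter output from cells infected with HCVcc-Cre (~0.5 moi) in presence of compound, 44 h infection period, cells seeded 1,000/well 4 h prior.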
Sm TGR block: S. mansoni TGR enzyme inhibition | Q962Y6 | Potency, µM (titrated, usually from 114 µM), inactives show at the top dose activity change, negative = inhibition, actives largely listed as inhibitors | 360,000 compounds, 3% hits | AID 485364 | purified TGR, DTNB reduction, TNB absorbance 405 nm; also: potency is read from the fitted curve at half-maximal effect; % is scaled to controls: 0 for no effect and ±100 for the full control effect; nearly all actives have a fitted effect of over 60% in size
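Kinetic colorimetric format: TGR-catalysed, NADPH-driven DTNB reduction monitored via TNB absorbance. Enzyme dispensed at 20 nM; compound exposure 15 min at room temperature before reaction start.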
SARS PLP yeast: SARS-CoV PLP inhibition in yeast. AID 485353. Potency, µM (highest dose often 32.9 µM), for the others: top-dose activity, positive = growth rescue, usual class: activators. 330,000 compounds, 0.19% hits. S. cerevisiae expressing SARS-CoV PLpro, growth rescue; calls by dose curve; also: potency is read from the fitted curve at half-maximal effect; 0% is about no effect; nearly all actives have a fitted effect of over 55% in size
Pf growth 48h: inhibits P. falciparum growth in the first generation, 48 h; 310,000 compounds, 5.9% hits; Potency, µM (titrated, usually from 28.7 µM), for the others: top-dose activity change, negative = inhibition, most hits filed as inhibitors; P. falciparum luciferase growth in erythrocytes, 48 h; also: potency is read from the fitted curve at half-maximal effect; % is scaled to controls: 0 for no effect and ±100 for the full control effect
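Compounds are pin-transferred into medium, infected erythrocytes (2% hematocrit, 0.1% parasitemia final) are added, and plates sit one parasite generation at 37 C in 5% CO2. Detection reagent is then added and luminescence measured.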
Pf growth 96h: P. falciparum growth inhibition at 96 hours | AID 504834 | Potency, µM (highest dose often 28.7 µM), for the others: at the highest dose activity change, negative = inhibition, usual class: inhibitors | 320,000 compounds, 6.9% hits | P. falciparum luciferase reporter growth, 96 h; also: potency is read from the fitted curve at half-maximal effect; % is scaled to controls: 0 for no effect and ±100 for the full control effect
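Cell-based qHTS: luciferase-tagged P. falciparum in erythrocytes (2% hematocrit, 0.05% parasitemia final) incubated with compounds for 96 hours, 37 C, 5% CO2; luciferase detection reagent then added and luminescence measured.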
HCMV antiviral: blocks human cytomegalovirus replication; HFF cells, HCMV-luciferase reporter, 72 h; active compounds read low; activity change, negative = inhibition, % at 57.5 µM; 410,000 compounds, 4.5% hits; in the data active = activity change below about -60%; inconclusive = no clear call, values can overlap the other calls; inactive = above about -39%; also: % is scaled to controls: 0 for no effect and ±100 for the full control effect
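Screen run at 2 compound doses on HFFs infected with reporter HCMV, MOI 1 PFU/cell. Luciferase activity from cell lysates at 72 h post infection gave inhibition relative to buffer-only and Salinomycin wells.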
Active calls of the source: *; ? = inconclusive; . = no result shown. Unless noted, calls follow the shape of the dose curve; as a rule, active = well fitted curve in the direction sought with a large enough effect; inconclusive = small, poorly fitted or top-dose-only effect, or another doubt; inactive = no such curve, though single readings can be large; an effect the other way counts as inactive or inconclusive.

SMILES | HCV inh | Sm TGR block | SARS PLP yeast | Pf growth 48h | Pf growth 96h | HCMV antiviral
CCCN1CCc2c(sc(NC(=O)CCS(=O)(=O)c3ccccc3)c2C(=O)OC)C1 | 2.8% | 22.4µM* | -5.0% | ? | 13.1µM* | -9.1
CSc1sc(C(=O)O)c2c1C(=O)CC(C)(C)C2 | . | . | . | . | . | 14.3
Cc1cc2oc(=O)cc(CN3CCN(S(=O)(=O)c4ccc5c(c4)OCCO5)CC3)c2cc1C | 7.08µM* | 1.4% | -0.7% | ? | ? | ?
CCOC(=O)c1nnn(CC(=O)N2N=C(c3cccc4ccccc34)CC2c2ccccc2)c1C(=O)OCC (stereo unspecified) | -16.4% | 0.4% | 5.3% | 9.28µM* | ? | 82.1
Clc1ccc(OCCSc2nnnn2C2CCCCC2)cc1 | 14.3% | 1.0% | 12.4% | 19.3% | . | 27.7
Cc1cc2c(NCc3ccccc3)ncnc2s1 | 7.94µM* | -2.9% | -11.6% | ? | 3.3% | -76.2*
O=C(NCc1ccc(Cl)cc1)C1CCN(c2nn3cc(-c4ccc(F)cc4)nc3s2)CC1 | . | -1.2% | . | . | . | ?
C[C@H](CO)N1C[C@H](C)[C@@H](CN(C)S(=O)(=O)c2cccs2)Oc2c(NC(=O)CCC(F)(F)F)cccc2C1=O | -5.8% | . | -3.7% | . | . | -12.0
O=C(NCc1cccnc1)C1CCN(S(=O)(=O)c2cc([N+](=O)[O-])ccc2Cl)CC1 | 10.4% | . | . | . | . | -28.6
COc1ccc(CNC(=O)c2nc(SCc3ccccc3F)ncc2Cl)cc1 | . | 6.4% | . | . | . | -31.4
Cc1ccc(S(=O)(=O)/N=C(\Sc2ccccc2)c2ccccc2)cc1 | ? | 7.94µM* | -0.2% | -11.6% | 22.0% | 33.7
c1ccc(-c2ncnc3ccccc23)cc1 | 0.4% | . | . | . | . | 11.9
CCOC(=O)c1c(/N=C/N(C)C)sc(/C=N/Nc2ccccc2)c1-c1ccccc1 | ? | -5.7% | 28.3% | 14.7µM* | 10.4µM* | 2.5
COCC(C)OC(=O)c1c(N)n(CC(C)C)c2nc3ccccc3nc12 (stereo unspecified) | -9.7% | -13.5% | 5.5% | 11.7µM* | . | ?
Cn1c(=O)[nH]c2c(cnn2C)c1=O | 0.7% | . | . | . | . | -98.4*
CCN(Cc1ccc2c(c1)OCO2)C(=O)/C=C/c1cccc(Br)c1 | -4.6% | 0.4% | -6.6% | 14.5% | 1.3% | 4.4
COCCSc1ccccc1C(=O)N1CCc2ccccc2C1 | -2.2% | -0.8% | 0.2% | -3.8% | -0.3% | 23.2
COc1ccc(-c2cc(C(=O)Nc3ccc(O)cc3)c3ccccc3n2)cc1OC | ? | 5.9% | 0.6% | 6.57µM* | ? | 9.8
CCN=c1sc(C(=O)NCCc2ccccc2)cc(=O)n1CC | -19.9% | 20µM* | -6.9% | ? | 12.2% | .
CC(NC(=O)C1CCC(C(C)(C)C)CC1)C(c1ccccc1)N1CCOCC1 (stereo unspecified) | 18.7% | -11.4% | 0.1% | ? | 10.4µM* | ?
COc1cc(C2c3cc4c(cc3OC(NCCc3ccccc3)C2C)OCO4)cc(OC)c1OC (stereo unspecified) | 3.2% | . | . | . | . | -82.0*
CCc1ccc(S(=O)(=O)NC(=S)NC2CCCCC2)cc1 | 16.1% | 12.6µM* | -1.6% | 30.9% | ? | -12.6
CCc1ccc(-c2cc(C)no2)cc1S(=O)(=O)N1CCN(c2ccccc2F)CC1 | ? | 2.5% | -2.8% | ? | -29.0% | -29.7
O=[N+]([O-])c1ccc(NN=Cc2ccccc2)nc1 | 8.6% | . | . | . | . | 51.6
O=C(NCCS(=O)(=O)N1CCN(c2cccc(Cl)c2)CC1)c1ccco1 | 30.8% | 4.5% | -4.3% | 11.7% | ? | -12.3
SMILES | HCV inh | Sm TGR block | SARS PLP yeast | Pf growth 48h | Pf growth 96h | HCMV antiviral
Cc1cc(NC(=O)CCC(=O)N(Cc2ccco2)C(C(=O)NC2CCCC2)c2ccc(F)cc2)no1 (stereo unspecified) | -21.7% | 2.0% | 2.4% | ? | 28.2% | -63.2*
O=C(CC1Sc2ncnn2C1=O)Nc1ccc(Cl)cc1 (stereo unspecified) | 3.3% | 5.62µM* | -4.5% | 5.3% | -3.0% | -18.7
CCn1ccnc1CN(C)Cc1cn(C)nc1-c1ccccc1F | 10.2% | -12.7% | 0.2% | -4.2% | 9.28µM* | ?
COc1ccccc1NC(=O)Cc1noc(CSc2cc(C)c3ccccc3n2)n1 | 11.2µM* | 0.6% | -3.4% | -25.3% | -24.8% | -31.7
O=[N+]([O-])c1ccc(N/N=C/c2ccc(OCc3cccc4ccccc34)cc2)nc1 | -14.9% | -0.2% | -9.5% | ? | 7.38µM* | 14.1
COc1ccc(NC2Oc3cc4c(cc3C(c3cc(OC)c(OC)c(OC)c3)C2C)OCO4)cc1 (stereo unspecified) | ? | . | . | . | . | -77.0*
Cc1ccc(S(=O)(=O)N(CCCN2CCCC2=O)Cc2cc3c(C)ccc(C)c3[nH]c2=O)cc1 | -23.1% | -1.5% | 3.8% | ? | ? | -63.7*
OCCC1CN(Cc2ccc3c(c2)CCO3)CCN1C1CCCC1 (stereo unspecified) | -10.3% | . | -0.2% | 14.1% | 38.4% | -74.1*
CN(C(=O)CN1C(=O)S/C(=C\c2ccccc2)C1=O)C1CCS(=O)(=O)C1 (stereo unspecified) | 10.8% | -5.9% | 2.2% | -6.9% | 13.1µM* | 1.4
Cc1ccc(-c2c(NCCc3ccccc3)c(=O)c2=O)cc1 | 23.8% | 10.9% | 1.0% | ? | -3.8% | -22.3
CCc1nc2ccc(C(=O)NCCCN3CCCC3=O)cn2c1N(C)C(=O)c1cccc(OC)c1 | . | . | . | . | . | -6.7
N#C/C(=C\c1cc(O)c(O)c(O)c1)C(N)=O | 16.9% | 12.6µM* | 0.7% | 10.4µM* | ? | 39.8
CC(C)C[C@H]1CN(CCCC[C@H]2CNC(=O)C(=O)N2CC2CCCCC2)C(=O)C(=O)N1Cc1ccccc1 | . | . | . | . | . | -19.7
CC1=C(C(=O)OC2CCC(C)CC2)C(c2ccc(O)c([N+](=O)[O-])c2)NC(=O)N1 (stereo unspecified) | 1.4% | -13.1% | 3.9% | -14.5% | ? | 14.8
C=CC(C)(O)CC/C=C(\C)CCC=C(C)C (stereo unspecified) | . | . | . | 2.5% | 3.2% | .
Cc1cc(C)cc(-n2nnc3ccccc3c2=O)c1 | . | . | . | . | . | 7.9
Cc1c(C(=O)OC2CCCC2)[nH]c2c1C(=O)CC(c1ccco1)C2 (stereo unspecified) | ? | -34.1% | 2.0% | 7.38µM* | ? | -94.8*
